Records with an inconclusive call do not appear. The source made the active and inactive calls. Unless noted, calls come from the whole dose curve; as a rule, active = well fitted curve in the direction sought with a large enough effect in the repeat runs; inconclusive = weak or mixed curves; inactive = no such curve, though single readings can be large; an effect the other way counts as inactive or inconclusive.
Legend:
[1] = qHTS assay to identify small molecule agonists of the estrogen receptor beta (ER-beta) signaling pathway - cell viability counter screen (AID 1259380); note: nearly all actives have a fitted effect of over 30% in size; note: potency is the fitted concentration of half-maximal effect
How it was run: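 Viability of ER-beta-UAS-bla HEK293T cells was determined by CellTiter-Glo luminescence following 16 hr treatment with test compounds at 37C.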

[2] = qHTS assay to identify small molecule antagonists of the estrogen receptor beta (ER-beta) signaling pathway - cell viability counter screen (AID 1259382); note: nearly all actives have a fitted effect of over 55% in size; note: potency is the fitted concentration of half-maximal effect
How it was run: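 Tox21 10K library tested in qHTS format on ER-beta-bla HEK293T cells stimulated with 1nM E2; 16 hr treatment at 37C. Same-well CellTiter-Glo luminescence served as the cell viability measure.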

[3] = molecular target: Estrogen receptor (Homo sapiens) (UniProt P03372); assay: qHTS assay to identify small molecule agonists of the estrogen receptor alpha (ER-alpha) signaling pathway in the presence of an antagonist (AID 1259383; calls by dose curve; note: top concentration of the series differs between compounds; nearly all actives have a fitted effect of over 15% in size)
Sequence of Estrogen receptor (Homo sapiens) (P03372 whole entry, looked up): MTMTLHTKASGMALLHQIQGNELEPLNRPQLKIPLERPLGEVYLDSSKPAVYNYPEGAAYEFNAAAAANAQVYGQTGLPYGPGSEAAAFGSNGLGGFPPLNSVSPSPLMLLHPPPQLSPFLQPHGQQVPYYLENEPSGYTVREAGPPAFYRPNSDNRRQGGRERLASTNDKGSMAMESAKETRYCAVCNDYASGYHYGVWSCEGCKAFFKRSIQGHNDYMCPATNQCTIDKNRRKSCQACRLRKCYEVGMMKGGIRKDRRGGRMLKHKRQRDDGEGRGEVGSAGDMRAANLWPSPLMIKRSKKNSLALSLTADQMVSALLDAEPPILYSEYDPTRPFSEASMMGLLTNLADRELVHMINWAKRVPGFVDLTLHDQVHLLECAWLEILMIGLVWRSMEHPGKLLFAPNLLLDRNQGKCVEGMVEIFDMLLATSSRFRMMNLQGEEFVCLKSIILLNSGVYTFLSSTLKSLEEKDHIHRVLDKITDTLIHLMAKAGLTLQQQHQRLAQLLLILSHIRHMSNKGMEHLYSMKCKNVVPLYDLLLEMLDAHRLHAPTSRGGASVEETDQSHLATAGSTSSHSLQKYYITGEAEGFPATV
How it was run: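 In VM7Luc4E2 cells, 4,000 per well, compounds at 15 concentrations were co-incubated 22hr at 37C with 10.0nM final ICI-182,780. Luminescence from the stably transfected 4×ERE-luciferase reporter was recorded 30min after ONE-Glo addition.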

[4] = qHTS assay to identify small molecule agonists or antagonists of the thyroid stimulating hormone receptor (TSHR) signaling pathway - wild type cell line counter screen (AID 1259384; calls by dose curve)
How it was run: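 Wild-type Hek293 cells, 800/well, 18 h at 37C, then compound with Ro20-1724 for 30 min RT. cAMP by HTRF (cAMP-d2/anti-cAMP cryptate), 1 h RT, fluorescence read. 15 concentrations, triplicates.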

[5] = molecular target: Thyrotropin receptor (Homo sapiens) (UniProt P16473); assay: qHTS assay to identify small molecule antagonists of the thyroid stimulating hormone receptor (TSHR) signaling pathway (AID 1259385; calls by dose curve; note: nearly all actives have a fitted effect of over 20% in size; note: potency is the fitted concentration of half-maximal effect)
Sequence of Thyrotropin receptor (Homo sapiens) (P16473 whole entry, looked up): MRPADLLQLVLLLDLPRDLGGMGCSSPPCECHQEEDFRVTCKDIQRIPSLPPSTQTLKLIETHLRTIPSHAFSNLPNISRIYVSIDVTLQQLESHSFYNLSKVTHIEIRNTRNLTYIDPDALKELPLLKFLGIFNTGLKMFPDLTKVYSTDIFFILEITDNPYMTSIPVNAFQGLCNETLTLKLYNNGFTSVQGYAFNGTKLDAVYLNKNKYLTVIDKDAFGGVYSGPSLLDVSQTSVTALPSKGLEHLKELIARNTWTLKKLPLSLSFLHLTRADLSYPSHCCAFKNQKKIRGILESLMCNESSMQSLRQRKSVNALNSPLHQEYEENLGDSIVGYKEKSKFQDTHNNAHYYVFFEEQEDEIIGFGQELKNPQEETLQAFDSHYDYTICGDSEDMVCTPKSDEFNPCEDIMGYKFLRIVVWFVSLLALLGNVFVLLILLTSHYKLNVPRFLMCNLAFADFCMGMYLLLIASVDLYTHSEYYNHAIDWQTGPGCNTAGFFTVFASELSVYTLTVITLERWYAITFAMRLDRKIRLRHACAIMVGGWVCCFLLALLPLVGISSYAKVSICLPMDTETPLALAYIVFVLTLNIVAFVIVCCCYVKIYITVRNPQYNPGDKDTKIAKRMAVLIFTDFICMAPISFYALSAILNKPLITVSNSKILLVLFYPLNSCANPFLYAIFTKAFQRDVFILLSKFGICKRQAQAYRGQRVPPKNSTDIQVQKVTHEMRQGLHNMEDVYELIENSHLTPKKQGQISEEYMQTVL
How it was run: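 TSHR-HEK293 cells (800/well) plated 18 h, then compounds with Ro20-1724 and TSH at 1.5 ng/mL final, 30 min at room temperature. cAMP quantified by HTRF (cAMP-d2/anti-cAMP-cryptate, 1 h); 15 concentrations in triplicate.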

[6] = molecular target: Progesterone receptor (Homo sapiens) (UniProt P06401); assay: qHTS assay to identify small molecule agonists of the progesterone receptor (PR) signaling pathway (AID 1346784; calls by dose curve; note: nearly all actives have a fitted effect of over 30% in size)
Sequence of Progesterone receptor (Homo sapiens) (P06401 whole entry, looked up): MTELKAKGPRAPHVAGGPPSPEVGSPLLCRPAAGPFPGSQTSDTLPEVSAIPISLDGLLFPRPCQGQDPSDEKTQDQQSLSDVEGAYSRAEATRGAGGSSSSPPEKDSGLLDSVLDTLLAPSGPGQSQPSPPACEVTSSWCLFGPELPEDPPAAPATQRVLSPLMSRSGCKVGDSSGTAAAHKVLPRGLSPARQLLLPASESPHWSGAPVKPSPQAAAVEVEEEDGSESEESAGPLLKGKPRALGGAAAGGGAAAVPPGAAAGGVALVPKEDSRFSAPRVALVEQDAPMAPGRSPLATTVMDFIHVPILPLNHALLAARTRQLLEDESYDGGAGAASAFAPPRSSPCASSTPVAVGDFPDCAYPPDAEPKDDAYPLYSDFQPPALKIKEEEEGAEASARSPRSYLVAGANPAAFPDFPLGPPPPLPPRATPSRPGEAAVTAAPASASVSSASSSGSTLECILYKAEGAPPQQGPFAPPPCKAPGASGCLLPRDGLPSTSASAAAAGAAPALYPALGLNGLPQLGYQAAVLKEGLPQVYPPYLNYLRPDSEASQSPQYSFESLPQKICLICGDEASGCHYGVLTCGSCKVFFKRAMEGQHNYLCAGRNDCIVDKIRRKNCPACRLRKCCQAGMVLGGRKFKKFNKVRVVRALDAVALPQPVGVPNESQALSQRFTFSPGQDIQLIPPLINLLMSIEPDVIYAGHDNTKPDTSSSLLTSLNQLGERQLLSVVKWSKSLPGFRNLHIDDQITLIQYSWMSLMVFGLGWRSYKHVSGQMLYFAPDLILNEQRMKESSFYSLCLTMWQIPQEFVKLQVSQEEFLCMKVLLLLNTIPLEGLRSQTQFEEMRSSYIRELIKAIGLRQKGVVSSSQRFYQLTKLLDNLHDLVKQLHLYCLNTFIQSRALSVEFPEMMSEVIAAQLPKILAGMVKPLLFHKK
How it was run: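 Using charcoal-stripped serum (2%) to limit endogenous steroids, PR-UAS-bla HEK 293T cells received compounds for 16 hr at 37C after 6 hr plating; beta-lactamase FRET fluorescence was recorded following 2 hr substrate loading at room temperature.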

[7] = molecular target: Progesterone receptor (Homo sapiens) (UniProt P06401); assay: qHTS assay to identify small molecule antagonists of the progesterone receptor (PR) signaling pathway (AID 1346795; active = well fitted inhibition curve with a large enough effect in the signal ratio in the repeat runs, not every such curve was filed as active; the % refers to the signal ratio; note: potency is the fitted concentration of half-maximal effect)
How it was run: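 Inhibition of R5020-induced (1 nM final) beta-lactamase reporter signal in PR-UAS-bla HEK293T cells was scored by FRET fluorescence after overnight (16 hr) compound treatment.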

[8] = qHTS assay to identify small molecule antagonists of the progesterone receptor (PR) signaling pathway - cell viability counter screen (AID 1346798); note: nearly all actives have a fitted effect of over 50% in size; note: potency is the fitted concentration of half-maximal effect
How it was run: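 ATP content as viability readout: CellTiter-Glo luminescence, 30 min room temperature, in PR-UAS-bla HEK293T cells after 16 hr compound/R5020 treatment at 37C and 5% CO2.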

[9] = qHTS assay to identify small molecule agonists of the estrogen receptor alpha (ER-alpha) signaling pathway in the presence of an antagonist - cell viability counter screen (AID 1259386);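 note: cells exposed to compounds for 22 h at 37 °C before the viability read; nearly all actives have a fitted effect of over 30% in size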; note: potency is the fitted concentration of half-maximal effect
How it was run: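 Fluorescent CellTiter-Fluor viability signal from VM7Luc4E2 cells, with the reagent added during the final hour of a 22hr compound exposure at 37C in the presence of 10.0nM ICI-182,780.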

[10] = molecular target: Androgen receptor (Homo sapiens) (UniProt P10275); assay: qHTS assay to identify small molecule agonists of the androgen receptor (AR) signaling pathway in the presence of an antagonist (AID 1259381; calls by dose curve; note: nearly all actives have a fitted effect of over 15% in size)
Sequence of Androgen receptor (Homo sapiens) (P10275 whole entry, looked up): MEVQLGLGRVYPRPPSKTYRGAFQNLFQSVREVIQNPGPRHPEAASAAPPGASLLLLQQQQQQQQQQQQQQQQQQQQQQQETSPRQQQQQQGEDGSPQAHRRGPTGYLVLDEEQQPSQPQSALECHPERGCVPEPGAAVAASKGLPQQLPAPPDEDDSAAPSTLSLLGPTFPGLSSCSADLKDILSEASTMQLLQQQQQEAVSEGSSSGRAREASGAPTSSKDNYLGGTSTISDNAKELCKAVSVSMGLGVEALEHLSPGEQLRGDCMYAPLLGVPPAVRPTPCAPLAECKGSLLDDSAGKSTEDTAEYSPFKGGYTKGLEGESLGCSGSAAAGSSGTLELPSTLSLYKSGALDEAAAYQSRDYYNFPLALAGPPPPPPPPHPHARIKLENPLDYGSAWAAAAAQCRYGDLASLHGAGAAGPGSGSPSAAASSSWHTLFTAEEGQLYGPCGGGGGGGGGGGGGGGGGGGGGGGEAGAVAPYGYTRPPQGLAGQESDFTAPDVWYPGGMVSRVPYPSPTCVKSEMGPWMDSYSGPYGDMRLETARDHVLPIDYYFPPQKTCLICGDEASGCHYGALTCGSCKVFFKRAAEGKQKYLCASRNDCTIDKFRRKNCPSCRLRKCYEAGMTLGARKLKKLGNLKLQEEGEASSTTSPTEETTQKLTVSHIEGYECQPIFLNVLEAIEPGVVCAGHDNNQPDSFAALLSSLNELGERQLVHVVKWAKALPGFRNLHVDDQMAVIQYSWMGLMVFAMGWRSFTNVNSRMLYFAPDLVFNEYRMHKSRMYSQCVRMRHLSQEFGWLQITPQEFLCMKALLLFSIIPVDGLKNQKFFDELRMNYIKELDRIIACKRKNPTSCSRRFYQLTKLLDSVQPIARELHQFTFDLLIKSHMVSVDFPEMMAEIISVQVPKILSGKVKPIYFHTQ
How it was run: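 Here, 15-concentration compound series were pin-transferred onto MDA-kb2 MMTV-luciferase cells already dosed with nilutamide (3.0uM final). After 16hr at 37C, ONE-Glo was added and luminescence read 30min later at room temperature.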

Measured: Potency

CC/C=C(\C)C=O
not listed: [9] | [10]
inactive: all other assays above

C=C(C)C1CCC(C)CC1O (configuration not stated)
not listed: [3] | [7] | [10]
inactive: all other assays above

Cc1ccc2n[nH]nc2c1
not listed: [4] | [10]
inactive: all other assays above

Cc1c[nH]c(=O)[nH]c1=O
not listed: [9] | [10]
inactive: all other assays above

CCCCCCCCCCCCN1CCCC1=O
active: [1] 48.6 µM | [2] 54.5 µM | [7] 48.6 µM
inactive: [3] | [4] | [6]

Cc1ccc(Cl)c(N)c1Cl
inactive: [1] | [2] | [4] | [5] | [9]

O=[N+]([O-])c1ccc(CO)cc1
not listed: [4] | [5] | [10]
inactive: all other assays above

CCCCCCCCCCCCCCCCC(C(=O)O)C(O)(CC(=O)O)C(=O)O (configuration not stated)
not listed: [1]
inactive: all other assays above

CCCCCN=C(N)N/N=C/c1c[nH]c2ccc(OC)cc12
inactive: [4]
active: [1] 16.8 µM | [2] 16.8 µM | [5] 29.8 µM | [9] 33.5 µM | [8] 23.7 µM

Cc1c(Cl)c(=O)oc2cc(O)ccc12
inactive: [1] | [2] | [5] | [8]

Cc1cccc(C)c1C
not listed: [3] | [9] | [10]
inactive: all other assays above

COc1ccc(OC)c(N=Nc2c(O)ccc3ccccc23)c1
active: [1] 30.6 µM | [5] 61.1 µM | [9] 6.11 µM
inactive: [4] | [6] | [7] | [8]

CCCCCCCCCCCC(=O)Cl
active: [1] 34.4 µM
not listed: [2] | [9] | [10]
inactive: all other assays above

CCCCC/C=C\C=C\C(=O)OCC
active: [1] 50.6 µM
not listed: [2] | [10]
inactive: all other assays above

O=C1OC2(c3ccccc31)c1ccc(O)c(Br)c1Oc1c2ccc(O)c1Br
active: [5] 48.6 µM | [9] 30.6 µM
inactive: [1] | [2] | [8]

Source: PubChem BioAssay (Tox21)
